# Results as given in the supplement of paper PMC11732987, “Enantioselective OTUD7B fragment discovery through chemoproteomics screening and high-throughput optimisation” (Communications Chemistry, 2025).
# Values without a mark were called inactive.
# Legend:
# Assay in all cases: log2 ratio of Biotin-Ahx-Ub-VS probe labelling (fragment/DMSO); higher = less target engagement (more negative = stronger competition), active = hit call of the paper (q ≤ 0.05, log2 ratio ≤ -1)
# Settings in all cases: compound concentration: 200 uM; treatment time: 3 h
# ALG13 = molecular target: T1, ALG13 (UniProt Q9NP73)
# T1 sequence (whole entry): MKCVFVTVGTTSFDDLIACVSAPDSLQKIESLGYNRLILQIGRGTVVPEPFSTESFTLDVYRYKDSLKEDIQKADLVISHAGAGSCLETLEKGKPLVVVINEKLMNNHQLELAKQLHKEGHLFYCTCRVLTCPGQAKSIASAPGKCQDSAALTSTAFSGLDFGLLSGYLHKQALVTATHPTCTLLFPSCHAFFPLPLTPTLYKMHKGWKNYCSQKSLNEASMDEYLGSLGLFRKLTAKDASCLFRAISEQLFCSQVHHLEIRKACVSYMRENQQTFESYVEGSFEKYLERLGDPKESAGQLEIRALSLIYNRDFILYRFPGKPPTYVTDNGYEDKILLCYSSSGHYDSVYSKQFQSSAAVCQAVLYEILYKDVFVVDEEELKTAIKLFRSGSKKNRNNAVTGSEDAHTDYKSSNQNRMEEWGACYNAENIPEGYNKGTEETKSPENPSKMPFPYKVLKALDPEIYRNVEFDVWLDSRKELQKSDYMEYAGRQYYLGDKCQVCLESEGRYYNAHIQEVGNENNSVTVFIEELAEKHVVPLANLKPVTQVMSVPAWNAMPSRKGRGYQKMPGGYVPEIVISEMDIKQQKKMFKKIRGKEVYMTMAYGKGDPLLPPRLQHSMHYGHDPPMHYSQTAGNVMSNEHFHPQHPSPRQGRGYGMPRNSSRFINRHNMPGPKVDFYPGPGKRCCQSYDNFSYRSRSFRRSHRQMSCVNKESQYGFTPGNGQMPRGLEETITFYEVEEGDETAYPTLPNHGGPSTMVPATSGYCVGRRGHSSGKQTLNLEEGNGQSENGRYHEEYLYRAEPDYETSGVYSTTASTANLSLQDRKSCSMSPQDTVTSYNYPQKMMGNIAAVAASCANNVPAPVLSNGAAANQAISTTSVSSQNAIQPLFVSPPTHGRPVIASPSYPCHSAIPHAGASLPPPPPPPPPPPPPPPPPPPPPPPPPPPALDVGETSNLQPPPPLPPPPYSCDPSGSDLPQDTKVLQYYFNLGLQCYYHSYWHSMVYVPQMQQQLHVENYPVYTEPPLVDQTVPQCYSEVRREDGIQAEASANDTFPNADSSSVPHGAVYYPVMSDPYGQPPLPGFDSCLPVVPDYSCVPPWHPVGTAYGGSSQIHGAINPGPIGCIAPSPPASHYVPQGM
# How it was run: (§1)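 Fragment (200 µM) or vehicle was incubated for 3 h with triplicate HEK293T lysate samples of 495 µg, which were then treated with Biotin-Ahx-Ub-VS at 0.5 µM final for 1 h. Labelled DUBs were enriched on NeutrAvidin, digested with LysC and trypsin, and analysed by diaPASEF LC-MS/MS. Values are average log2 fragment/vehicle ratios from an unpaired t-test on global-median-normalised Spectronaut label-free quantities, using proteins with ≥2 unique peptides.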
# ATXN3 = ATXN3 (UniProt P54252)
# ATXN3, sequence (P54252 whole entry): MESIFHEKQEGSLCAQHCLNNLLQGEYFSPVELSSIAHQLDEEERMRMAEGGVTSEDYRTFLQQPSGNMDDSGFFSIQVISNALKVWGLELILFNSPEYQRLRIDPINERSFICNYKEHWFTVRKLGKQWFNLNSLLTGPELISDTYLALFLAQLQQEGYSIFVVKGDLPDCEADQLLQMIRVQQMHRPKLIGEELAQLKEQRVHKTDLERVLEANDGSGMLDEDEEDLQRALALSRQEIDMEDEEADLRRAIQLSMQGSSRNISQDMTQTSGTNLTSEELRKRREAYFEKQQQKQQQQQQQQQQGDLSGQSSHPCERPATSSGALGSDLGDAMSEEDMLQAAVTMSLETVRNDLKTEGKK
# How it was run: as §1
# BAP1 = molecular target: T2, BAP1 (UniProt Q92560)
# T2 sequence (whole entry): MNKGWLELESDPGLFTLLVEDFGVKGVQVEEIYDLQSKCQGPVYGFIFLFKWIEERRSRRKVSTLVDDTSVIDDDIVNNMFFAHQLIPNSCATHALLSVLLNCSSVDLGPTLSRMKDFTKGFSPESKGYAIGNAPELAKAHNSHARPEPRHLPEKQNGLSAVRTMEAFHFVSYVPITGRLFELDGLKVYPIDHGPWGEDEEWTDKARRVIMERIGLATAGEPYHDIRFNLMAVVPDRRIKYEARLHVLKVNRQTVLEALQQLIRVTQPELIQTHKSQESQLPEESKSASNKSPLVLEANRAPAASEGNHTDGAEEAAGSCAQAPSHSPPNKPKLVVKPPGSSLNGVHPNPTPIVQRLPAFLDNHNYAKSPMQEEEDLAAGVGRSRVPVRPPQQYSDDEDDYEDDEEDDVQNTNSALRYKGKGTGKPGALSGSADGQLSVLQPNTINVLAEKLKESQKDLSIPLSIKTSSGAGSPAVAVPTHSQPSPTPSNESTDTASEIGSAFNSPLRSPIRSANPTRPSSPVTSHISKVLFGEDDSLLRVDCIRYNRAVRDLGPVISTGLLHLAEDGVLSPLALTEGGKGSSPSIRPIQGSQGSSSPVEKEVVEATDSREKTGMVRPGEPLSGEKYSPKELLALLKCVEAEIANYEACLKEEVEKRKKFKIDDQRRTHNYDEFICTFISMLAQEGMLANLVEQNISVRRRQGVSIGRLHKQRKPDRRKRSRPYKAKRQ
# How it was run: as §1
# EIF3F = EIF3F (UniProt O00303)
# EIF3F, sequence (O00303 whole entry): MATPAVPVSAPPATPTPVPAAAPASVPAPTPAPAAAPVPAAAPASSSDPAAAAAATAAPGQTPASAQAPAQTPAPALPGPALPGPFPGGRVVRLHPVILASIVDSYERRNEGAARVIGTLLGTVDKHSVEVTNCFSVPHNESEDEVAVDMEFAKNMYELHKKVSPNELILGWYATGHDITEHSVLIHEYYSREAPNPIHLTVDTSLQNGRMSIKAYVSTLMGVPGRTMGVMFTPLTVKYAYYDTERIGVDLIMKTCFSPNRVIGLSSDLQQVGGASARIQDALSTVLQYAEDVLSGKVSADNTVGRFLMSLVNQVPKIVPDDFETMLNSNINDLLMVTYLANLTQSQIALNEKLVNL
# How it was run: as §1
# EIF3H = EIF3H (UniProt O15372)
# EIF3H, sequence (O15372 whole entry): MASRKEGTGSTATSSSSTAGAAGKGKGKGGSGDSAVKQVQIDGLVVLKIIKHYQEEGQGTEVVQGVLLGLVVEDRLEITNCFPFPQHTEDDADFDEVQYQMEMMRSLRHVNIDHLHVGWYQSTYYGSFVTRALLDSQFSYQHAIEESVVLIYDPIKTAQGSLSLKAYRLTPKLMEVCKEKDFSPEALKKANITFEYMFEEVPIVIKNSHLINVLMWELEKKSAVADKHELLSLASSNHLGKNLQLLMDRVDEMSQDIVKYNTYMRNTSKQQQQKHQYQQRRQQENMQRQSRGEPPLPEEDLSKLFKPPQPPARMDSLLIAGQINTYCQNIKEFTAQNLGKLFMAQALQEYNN
# How it was run: as §1
# FAM105A = molecular target: T3, FAM105A (UniProt Q9NUU6)
# T3 sequence (whole entry): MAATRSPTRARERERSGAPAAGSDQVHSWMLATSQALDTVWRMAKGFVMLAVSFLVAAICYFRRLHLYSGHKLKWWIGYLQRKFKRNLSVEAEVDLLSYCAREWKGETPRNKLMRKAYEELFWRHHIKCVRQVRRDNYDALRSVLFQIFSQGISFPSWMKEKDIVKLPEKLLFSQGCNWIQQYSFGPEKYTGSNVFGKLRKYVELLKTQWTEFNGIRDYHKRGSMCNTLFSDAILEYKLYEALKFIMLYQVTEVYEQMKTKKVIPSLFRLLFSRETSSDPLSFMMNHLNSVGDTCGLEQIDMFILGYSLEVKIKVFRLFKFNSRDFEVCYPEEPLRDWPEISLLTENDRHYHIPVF
# How it was run: as §1
# OTUB1 = OTUB1 (UniProt Q96FW1)
# OTUB1, sequence (Q96FW1 whole entry): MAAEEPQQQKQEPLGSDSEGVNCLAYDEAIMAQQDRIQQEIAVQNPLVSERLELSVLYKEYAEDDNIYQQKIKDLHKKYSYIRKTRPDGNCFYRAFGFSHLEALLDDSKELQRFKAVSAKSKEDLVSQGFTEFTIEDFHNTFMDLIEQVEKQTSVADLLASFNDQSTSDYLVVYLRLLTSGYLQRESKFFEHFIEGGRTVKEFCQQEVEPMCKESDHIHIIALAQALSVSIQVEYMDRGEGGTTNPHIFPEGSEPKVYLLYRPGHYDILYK
# How it was run: as §1
# OTUD4 = molecular target: T4, OTUD4 (UniProt Q01804)
# T4 sequence (whole entry): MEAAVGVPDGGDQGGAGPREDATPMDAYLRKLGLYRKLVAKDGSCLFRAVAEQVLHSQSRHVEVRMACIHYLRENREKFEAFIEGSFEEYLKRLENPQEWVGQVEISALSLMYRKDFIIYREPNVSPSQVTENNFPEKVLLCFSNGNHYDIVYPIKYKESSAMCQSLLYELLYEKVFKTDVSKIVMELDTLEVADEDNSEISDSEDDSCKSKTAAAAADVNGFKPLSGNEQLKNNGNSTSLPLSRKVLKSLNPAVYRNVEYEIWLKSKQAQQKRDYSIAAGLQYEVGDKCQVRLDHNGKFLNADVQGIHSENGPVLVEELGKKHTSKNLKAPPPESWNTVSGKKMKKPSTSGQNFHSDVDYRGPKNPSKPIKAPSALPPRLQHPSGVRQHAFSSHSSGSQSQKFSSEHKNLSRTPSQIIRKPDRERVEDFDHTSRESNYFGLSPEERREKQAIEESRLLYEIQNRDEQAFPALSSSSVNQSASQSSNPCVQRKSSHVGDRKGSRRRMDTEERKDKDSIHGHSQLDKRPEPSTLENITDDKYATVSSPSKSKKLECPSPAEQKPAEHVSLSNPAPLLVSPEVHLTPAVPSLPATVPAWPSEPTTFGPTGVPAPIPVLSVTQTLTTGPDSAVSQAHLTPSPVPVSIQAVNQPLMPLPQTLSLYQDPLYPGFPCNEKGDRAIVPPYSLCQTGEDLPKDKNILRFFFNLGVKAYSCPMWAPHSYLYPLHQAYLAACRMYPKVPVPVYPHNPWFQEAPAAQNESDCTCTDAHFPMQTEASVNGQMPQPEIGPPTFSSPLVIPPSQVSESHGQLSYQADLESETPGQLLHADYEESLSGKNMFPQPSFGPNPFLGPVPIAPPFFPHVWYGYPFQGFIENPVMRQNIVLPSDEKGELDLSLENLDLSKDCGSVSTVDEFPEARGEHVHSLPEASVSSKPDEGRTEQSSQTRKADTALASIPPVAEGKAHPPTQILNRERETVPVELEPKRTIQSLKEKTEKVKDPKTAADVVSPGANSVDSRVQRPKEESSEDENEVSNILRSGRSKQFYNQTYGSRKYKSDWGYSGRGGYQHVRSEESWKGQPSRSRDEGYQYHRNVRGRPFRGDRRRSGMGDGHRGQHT
# How it was run: as §1
# OTUD5 = molecular target: T5, OTUD5 (UniProt Q96G74)
# T5 sequence (whole entry): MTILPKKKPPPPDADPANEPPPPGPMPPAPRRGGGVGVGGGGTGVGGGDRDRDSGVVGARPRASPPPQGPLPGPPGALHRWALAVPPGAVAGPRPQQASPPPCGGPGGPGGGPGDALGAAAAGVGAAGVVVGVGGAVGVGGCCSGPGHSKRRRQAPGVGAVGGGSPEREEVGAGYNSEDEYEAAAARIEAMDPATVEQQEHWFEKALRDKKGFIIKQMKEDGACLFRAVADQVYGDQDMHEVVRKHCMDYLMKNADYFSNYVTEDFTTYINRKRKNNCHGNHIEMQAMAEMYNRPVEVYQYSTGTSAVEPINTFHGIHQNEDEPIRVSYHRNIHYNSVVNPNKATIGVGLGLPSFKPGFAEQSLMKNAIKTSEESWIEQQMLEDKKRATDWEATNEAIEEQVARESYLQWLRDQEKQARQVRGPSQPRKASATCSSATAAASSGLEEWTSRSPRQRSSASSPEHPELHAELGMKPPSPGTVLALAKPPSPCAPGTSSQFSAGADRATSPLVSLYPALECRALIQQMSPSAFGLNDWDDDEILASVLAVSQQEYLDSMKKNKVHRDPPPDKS
# How it was run: as §1
compound,measurement,setting,value
Cl.Cn1cnc2cc(CNC(=O)CCl)ccc21,log2 ratio of Biotin-Ahx-Ub-VS probe labelling,ALG13,0.056
same,log2 ratio of Biotin-Ahx-Ub-VS probe labelling,ATXN3,-0.239
same,log2 ratio of Biotin-Ahx-Ub-VS probe labelling,BAP1,-2.15 (active)
same,log2 ratio of Biotin-Ahx-Ub-VS probe labelling,EIF3F,-0.304
same,log2 ratio of Biotin-Ahx-Ub-VS probe labelling,EIF3H,0.311
same,log2 ratio of Biotin-Ahx-Ub-VS probe labelling,FAM105A,-0.318
same,log2 ratio of Biotin-Ahx-Ub-VS probe labelling,OTUB1,0.0608
same,log2 ratio of Biotin-Ahx-Ub-VS probe labelling,OTUD4,-0.0323
same,log2 ratio of Biotin-Ahx-Ub-VS probe labelling,OTUD5,-0.121
